Source: the supplement of paper PMC11417369
Over roughly 25,000 sequences, “ln(normalized median fluorescence intensity)” has its median near 7.1; the highest 2% begin near 10. This excerpt belongs to a sample that is enriched for the highest values.

System: PfSIP2 AP2 domain 1 (GST-tagged)
Assay: gcPBM binding intensity (ln(normalized median fluorescence intensity)); higher = stronger DNA binding
Procedure, shortened: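 The highest Masliner-normalised natural-log median intensity across replicate spots of either probe orientation is reported as binding intensity. GST-tagged P. falciparum DNA-binding domains expressed in E. coli were applied for 1 h to an Agilent 4 × 180k array of primer-extended double-stranded 36-bp intergenic genomic probes plus negative controls, and bound protein was detected with Alexa488 anti-GST antibody and scanned at 488 nm.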

| Sequence | gcPBM binding intensity (ln) |
| --- | --- |
| TATATATATAAAAGTTGTACAGTGTTTTATATAGTT [XGTACX_site7085] | 8.13 |
| TTTTTTGTTAAACCGGTGCATATAAATATATATATA [GTGCAC_site9989] | 9.54 |
| AAAAAAAAATATATATATATATATATATAATAAAAA [CACACA_negctrl_site639] | 7.48 |
| CTATAATAACATAACACACACATGTATTTATAGGTG [CACACA_site6298] | 7.05 |
| AATATTTATGGGTGCACACAAACATACAGATATATA [CACACA_site5810] | 12.1 |
| ATATATATAATAAACACACACATATACATAGATGTA [CACACA_site5841] | 7.49 |
| TCTTTTTTTTTTTTTTTTTTTTTTTATTTATTCATA [CACACA_negctrl_site1827] | 6.85 |
| TTTTGTAATGTGAATATTTGTATATTATTTGTATAT [CACACA_negctrl_site1677] | 7.03 |
| TTTTTTAAAATATATATAATGAATTTTTTTTTTTTT [CACACA_negctrl_site1577] | 7.05 |
| GAGAAATTTATACATACACACATATATATATTATAT [CACACA_site4038] | 7.16 |
| ATCTTTCAATAATTCACACATATATATATATATATA [CACACA_site4598] | 9.91 |
| ATTCTATAGAAACACACACACATGCATGCACCTATA [CACACA_site107] | 11.7 |
| AAGAGGATACACAATGTGCACTTTTTTTTTTTTTTT [GTGCAC_site9415] | 10.5 |
| AGAAAGGTGGTATTAAAAGAATAACCTATGAATAAA [GTGCAC_negctrl_site325] | 6.79 |
| TCATAAATATAAAGTGTGCACTTGAATAATATGTAT | 9.52 |
| AAAATACACGATAGTTGTACATTAAATGTATACAAT [XGTACX_site360] | 6.91 |
| CATTAACATTTTATTACACACAATAATTTATAAGTA [CACACA_site4083] | 7.06 |
| TTTTTTAAATATTATTTTTATGAGTAAATATATTAT [GTGCAC_negctrl_site277] | 6.71 |
| ACCCATTGCTCACGTGCACACATAGAAAAATAATTC [CACACA_site4389] | 10.1 |
| TACAAACAATTAAACAAACACACATATACATGTATA [CACACA_site2061] | 6.92 |
| AAATACATATTTAGAAGTACATTTATACATTTAATA [XGTACX_site8871] | 7.04 |
| TTTTTGTTCTATATGGTGCATGTTTATATTCGTATT | 10.3 |
| TAAAATTTAAAATATACACACAAAAAGTTATTACAA [CACACA_site4080] | 6.93 |

| Sequence | gcPBM binding intensity (ln) |
| --- | --- |
| CACATATATATGTGTGCATGTTGTATTATATATTTA [TGCATGCA_site632] | 8.48 |
| TACTATCTATACAATACACACAAAAAAAAAAAAATA [CACACA_site3981] | 6.95 |
| CTACCTTTAATATATACACACACATAAAAAAAATAT [CACACA_site8548] | 7.44 |
| AAAAAATTATAAAAGTGTACATATATATATATATAT [XGTACX_site154] | 9.3 |
| ATATATATTATATGCACACTAATAAGACTATTTAAA [CACACA_site3554] | 9.68 |
| CATATTCCCCCCCACACACACACACCCATACATACC [CACACA_site2303] | 10.2 |
| TACATATTGATATATACACACAAAAAAATAAATTCT [CACACA_site6198] | 7 |
| TGGAGGTCAGTTCACAGTACCCAGAAAACTCTACGA [XGTACX_site2561] | 6.58 |
| ACCTATATAAGTTATACACACAAATATAGATATATA [CACACA_site7356] | 7.06 |
| TACATATTTTGTATATATTATTTATTTTATTAGTTT [XGTACX_negctrl_site85] | 6.74 |
| AAAAAAAAAATATTTGAACACACGAGGATATATAAA [CACACA_site139] | 6.89 |
| TAAATTATAACGTGCACACATATTTAAAATGAAATG [CACACA_site2820] | 10.3 |
| TCTATATAATACCAATGTACATAGTTTTAAGCATAA [XGTACX_site1889] | 6.93 |
| CATTTATATAAAGAATGTACACACAGAAATGCACAC [XGTACX_site4718] | 8.37 |
| TATATATATAATGTTTGTACATATTAAATATATATG [XGTACX_site407] | 8.3 |
| ATCTATTTCTATTGTTGTACTTATTTTTCATTGTTT [XGTACX_site6942] | 7.27 |
| TTTTTTTTTTTTGGATGTACTTAATGAAAATGTTAC [XGTACX_site8980] | 7.36 |
| AAAAGAAAATTAAATTAACACACATAAATATATATA [CACACA_site8482] | 7.27 |
| TATATATAGAAACACACACACACATATATATATATA [CACACA_site4116] | 9.25 |
| TTTATATGTATTAAGTGTACACATATAATGTGTTTG [XGTACX_site6629] | 7.29 |
| TTGCAATAATGTTGCACACTAAATAGTCATATATAA [CACACA_site263] | 7.31 |
| AAATATTCATAGTATACACACATTTATTTATAACCA [CACACA_site6502] | 6.9 |
| TTTATGCACGCGTGCACACACATATGAAAAAAGGTA [CACACA_site3315] | 10.4 |
